Laboratory results as given in the supplement of paper PMC10849652.
About 8,800 targets were measured; listed, in parts, are those with a hit and a random draw of the rest. About 0.5% of all pairs of compound and target were hits. Unmarked numbers belong to inactive results.

Experiments:
Experiment in all cases: log2 fold change, soluble protein after heating vs DMSO (PISA); higher = thermal stabilisation; K562 lysate, 10 uM; active = over 0.2 and 3.5 SD of the protein, either way, in both replicates (recomputed)
nilotinib = compound: Cc1cn(-c2cc(NC(=O)c3ccc(C)c(Nc4nccc(-c5cccnc5)n4)c3)cc(C(F)(F)F)c2)cn1 [nilotinib]
Outline: (§1)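 Quantification was by TMTpro 16plex LC-MS/MS with equalised channel sums, applied to the supernatant after 21,000xg for 90 min. Samples were crude K562 extract at 1 mg/mL protein in PBS pH 7.4 with 1 mM MgCl2, treated with 10 μM compound for 30 min, heated for 3 min across 48°C-58°C, pooled and brought to 0.5% NP-40 at 4°C. Values are log-two fold changes in thermal stability relative to solvent controls, from duplicates.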

[1] = compound: Cc1nc(Nc2n[nH]c3c2CN(C(=O)N[C@H](CN(C)C)c2ccccc2)C3(C)C)c2sccc2n1
Outline: as §1

dasatinib = compound: Cc1nc(Nc2ncc(C(=O)Nc3c(C)cccc3Cl)s2)cc(N2CCN(CCO)CC2)n1 [dasatinib]
Outline: as §1

[2] = compound: Cc1ncc(-c2ccnc(Nc3ccc(S(C)(=O)=O)cc3)n2)n1C(C)C
Outline: as §1

[3] = compound: Cn1cc(-c2ccc3c(c2)CCN3C(=O)Cc2cccc(C(F)(F)F)c2)c2c(N)ncnc21
Outline: as §1

quisinostat = compound: Cn1cc(CNCC2CCN(c3ncc(C(=O)NO)cn3)CC2)c2ccccc21 [quisinostat]
Outline: as §1

tipifarnib = compound: Cn1cncc1[C@@](N)(c1ccc(Cl)cc1)c1ccc2c(c1)c(-c1cccc(Cl)c1)cc(=O)n2C [tipifarnib]
Outline: as §1

[4] = compound: NC(=O)Nc1cc(-c2cccc(F)c2)sc1C(=O)N[C@H]1CCCNC1
Outline: as §1

[5] = compound: NC(=O)c1cnc(N[C@@H]2CCCC[C@@H]2N)nc1Nc1cccc(-n2nccn2)c1
Outline: as §1

[6] = compound: NC1(c2ccc(-c3nc4ccn5c(=O)[nH]nc5c4cc3-c3ccccc3)cc2)CCC1
Outline: as §1

[7] = compound: NCC(=O)Nc1ccc(-n2nc(C(F)(F)F)cc2-c2ccc3c(ccc4ccccc43)c2)cc1
Outline: as §1

vorinostat = compound: O=C(CCCCCCC(=O)Nc1ccccc1)NO [vorinostat]
Outline: as §1

silmitasertib = compound: O=C(O)c1ccc2c(c1)nc(Nc1cccc(Cl)c1)c1ccncc12 [silmitasertib]
Outline: as §1

[8] = compound: O=C1NC(=O)C(c2cnc3ccccn23)=C1c1cn2c3c(cc(F)cc13)CN(C(=O)N1CCCCC1)CC2
Outline: as §1

entospletinib = compound: c1cn2cc(-c3ccc4cn[nH]c4c3)nc(Nc3ccc(N4CCOCC4)cc3)c2n1 [entospletinib]
Outline: as §1

UniProt Q8WXB1, sequence (Q8WXB1 whole entry, looked up): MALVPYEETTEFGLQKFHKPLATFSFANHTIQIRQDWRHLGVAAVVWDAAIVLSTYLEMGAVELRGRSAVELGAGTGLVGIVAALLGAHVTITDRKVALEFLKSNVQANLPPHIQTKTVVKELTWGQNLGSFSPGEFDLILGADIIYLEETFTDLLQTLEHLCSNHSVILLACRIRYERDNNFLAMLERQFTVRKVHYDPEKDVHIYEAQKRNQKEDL
UniProt Q6ZRQ5, sequence (Q6ZRQ5 whole entry, looked up): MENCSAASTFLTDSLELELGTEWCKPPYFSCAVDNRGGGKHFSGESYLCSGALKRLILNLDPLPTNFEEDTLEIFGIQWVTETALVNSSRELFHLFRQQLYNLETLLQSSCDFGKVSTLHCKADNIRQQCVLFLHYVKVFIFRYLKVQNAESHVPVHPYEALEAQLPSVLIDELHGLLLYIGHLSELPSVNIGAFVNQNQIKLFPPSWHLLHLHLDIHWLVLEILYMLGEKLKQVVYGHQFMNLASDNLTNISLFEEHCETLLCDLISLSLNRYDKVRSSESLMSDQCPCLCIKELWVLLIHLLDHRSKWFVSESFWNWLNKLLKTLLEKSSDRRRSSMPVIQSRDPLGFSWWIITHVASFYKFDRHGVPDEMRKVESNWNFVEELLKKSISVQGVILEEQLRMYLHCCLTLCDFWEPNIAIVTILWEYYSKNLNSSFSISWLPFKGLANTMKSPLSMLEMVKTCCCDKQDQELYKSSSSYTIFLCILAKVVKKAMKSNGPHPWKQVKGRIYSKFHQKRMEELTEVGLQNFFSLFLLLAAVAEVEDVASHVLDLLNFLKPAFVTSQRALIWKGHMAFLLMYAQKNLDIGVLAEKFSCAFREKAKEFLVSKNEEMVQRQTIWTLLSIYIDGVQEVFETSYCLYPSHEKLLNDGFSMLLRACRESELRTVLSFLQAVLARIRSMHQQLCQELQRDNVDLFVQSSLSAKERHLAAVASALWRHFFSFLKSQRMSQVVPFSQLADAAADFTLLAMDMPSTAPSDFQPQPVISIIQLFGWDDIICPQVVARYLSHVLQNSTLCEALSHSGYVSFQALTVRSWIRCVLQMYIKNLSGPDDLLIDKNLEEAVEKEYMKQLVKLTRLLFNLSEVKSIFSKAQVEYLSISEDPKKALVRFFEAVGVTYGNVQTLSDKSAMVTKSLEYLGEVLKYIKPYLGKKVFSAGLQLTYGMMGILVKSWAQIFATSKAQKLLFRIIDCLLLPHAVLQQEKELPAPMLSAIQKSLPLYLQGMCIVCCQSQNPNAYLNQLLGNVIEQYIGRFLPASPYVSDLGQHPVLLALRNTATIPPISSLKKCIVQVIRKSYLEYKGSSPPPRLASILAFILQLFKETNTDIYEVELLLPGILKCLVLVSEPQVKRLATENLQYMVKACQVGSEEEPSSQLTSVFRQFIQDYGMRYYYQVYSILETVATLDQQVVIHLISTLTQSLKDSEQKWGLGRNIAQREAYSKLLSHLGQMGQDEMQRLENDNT
UniProt Q9Y2X0, sequence (Q9Y2X0 whole entry, looked up): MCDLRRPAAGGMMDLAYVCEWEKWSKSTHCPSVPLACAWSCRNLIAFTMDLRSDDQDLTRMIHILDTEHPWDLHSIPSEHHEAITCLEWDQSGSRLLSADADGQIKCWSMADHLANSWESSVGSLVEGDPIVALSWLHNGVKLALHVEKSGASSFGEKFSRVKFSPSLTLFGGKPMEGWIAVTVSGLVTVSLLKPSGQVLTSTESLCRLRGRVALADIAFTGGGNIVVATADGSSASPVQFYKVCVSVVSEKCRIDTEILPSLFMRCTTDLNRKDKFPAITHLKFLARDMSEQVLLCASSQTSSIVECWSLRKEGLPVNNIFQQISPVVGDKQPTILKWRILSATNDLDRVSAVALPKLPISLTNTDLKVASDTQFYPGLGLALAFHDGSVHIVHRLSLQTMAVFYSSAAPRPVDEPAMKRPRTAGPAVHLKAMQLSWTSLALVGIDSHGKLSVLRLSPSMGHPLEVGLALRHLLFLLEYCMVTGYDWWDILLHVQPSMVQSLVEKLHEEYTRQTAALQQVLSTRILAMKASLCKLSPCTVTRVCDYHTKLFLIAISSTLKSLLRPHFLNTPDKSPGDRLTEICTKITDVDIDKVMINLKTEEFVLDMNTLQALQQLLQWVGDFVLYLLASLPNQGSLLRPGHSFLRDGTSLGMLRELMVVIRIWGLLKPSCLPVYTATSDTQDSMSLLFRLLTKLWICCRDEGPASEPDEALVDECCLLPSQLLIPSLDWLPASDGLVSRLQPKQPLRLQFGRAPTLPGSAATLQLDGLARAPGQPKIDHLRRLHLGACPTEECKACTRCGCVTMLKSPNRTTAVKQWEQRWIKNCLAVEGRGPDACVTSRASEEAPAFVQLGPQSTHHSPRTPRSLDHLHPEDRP
UniProt Q02750, sequence (Q02750 whole entry, looked up): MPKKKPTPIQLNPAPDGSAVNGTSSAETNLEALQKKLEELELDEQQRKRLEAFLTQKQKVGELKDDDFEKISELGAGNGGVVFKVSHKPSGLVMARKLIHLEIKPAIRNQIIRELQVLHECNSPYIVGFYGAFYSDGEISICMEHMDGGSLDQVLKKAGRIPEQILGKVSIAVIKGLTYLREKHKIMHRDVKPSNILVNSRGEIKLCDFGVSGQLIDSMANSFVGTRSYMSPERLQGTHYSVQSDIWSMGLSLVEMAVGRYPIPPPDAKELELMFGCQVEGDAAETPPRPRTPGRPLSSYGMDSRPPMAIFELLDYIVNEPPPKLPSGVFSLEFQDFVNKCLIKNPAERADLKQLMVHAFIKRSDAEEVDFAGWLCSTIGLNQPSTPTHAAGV
UniProt Q71SY5, sequence (Q71SY5 whole entry, looked up): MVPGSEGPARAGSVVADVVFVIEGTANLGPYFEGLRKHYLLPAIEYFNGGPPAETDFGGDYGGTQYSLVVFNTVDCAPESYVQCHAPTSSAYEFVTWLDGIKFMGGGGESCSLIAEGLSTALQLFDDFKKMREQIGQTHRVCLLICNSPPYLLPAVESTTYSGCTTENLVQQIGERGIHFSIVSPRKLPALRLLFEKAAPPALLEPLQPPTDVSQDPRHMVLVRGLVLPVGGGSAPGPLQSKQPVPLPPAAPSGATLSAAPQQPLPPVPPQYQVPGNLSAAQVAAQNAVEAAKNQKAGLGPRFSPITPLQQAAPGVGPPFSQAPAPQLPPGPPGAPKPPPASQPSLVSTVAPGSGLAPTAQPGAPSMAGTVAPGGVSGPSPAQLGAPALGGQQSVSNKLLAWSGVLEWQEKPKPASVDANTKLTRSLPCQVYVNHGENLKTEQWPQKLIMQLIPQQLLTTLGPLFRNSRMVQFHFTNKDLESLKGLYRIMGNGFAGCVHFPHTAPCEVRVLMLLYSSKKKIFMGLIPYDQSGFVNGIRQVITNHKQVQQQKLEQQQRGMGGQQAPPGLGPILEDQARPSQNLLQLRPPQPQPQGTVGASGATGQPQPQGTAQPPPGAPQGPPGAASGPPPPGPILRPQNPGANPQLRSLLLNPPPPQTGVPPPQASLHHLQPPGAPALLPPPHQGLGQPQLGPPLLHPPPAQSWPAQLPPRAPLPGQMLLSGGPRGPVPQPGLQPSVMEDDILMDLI
UniProt O95297, sequence (O95297 whole entry, looked up): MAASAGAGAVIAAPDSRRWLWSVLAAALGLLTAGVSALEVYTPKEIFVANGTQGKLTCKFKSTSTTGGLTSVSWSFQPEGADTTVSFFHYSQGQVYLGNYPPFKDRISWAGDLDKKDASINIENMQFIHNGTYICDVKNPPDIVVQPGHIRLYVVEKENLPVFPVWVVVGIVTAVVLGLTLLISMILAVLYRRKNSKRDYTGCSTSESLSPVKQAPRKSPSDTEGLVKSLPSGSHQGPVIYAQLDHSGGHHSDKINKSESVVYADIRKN
UniProt Q9HD34, sequence (Q9HD34 whole entry, looked up): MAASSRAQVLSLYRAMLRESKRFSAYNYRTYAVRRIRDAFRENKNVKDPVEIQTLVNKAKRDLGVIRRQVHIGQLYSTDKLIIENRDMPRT
UniProt Q00013, sequence (Q00013 whole entry, looked up): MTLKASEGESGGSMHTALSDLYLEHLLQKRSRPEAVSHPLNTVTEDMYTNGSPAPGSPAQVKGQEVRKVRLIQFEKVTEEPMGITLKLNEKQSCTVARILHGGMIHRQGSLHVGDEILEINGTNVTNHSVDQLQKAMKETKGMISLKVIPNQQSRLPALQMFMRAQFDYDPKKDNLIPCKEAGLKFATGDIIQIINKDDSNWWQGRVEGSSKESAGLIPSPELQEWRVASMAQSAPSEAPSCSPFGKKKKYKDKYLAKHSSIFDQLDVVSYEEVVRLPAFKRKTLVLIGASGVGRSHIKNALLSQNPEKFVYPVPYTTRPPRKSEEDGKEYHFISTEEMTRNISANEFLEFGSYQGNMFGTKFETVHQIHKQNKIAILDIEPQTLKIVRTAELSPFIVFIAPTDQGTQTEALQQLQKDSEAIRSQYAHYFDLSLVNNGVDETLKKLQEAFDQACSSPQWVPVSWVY
UniProt Q16539, sequence (Q16539 whole entry, looked up): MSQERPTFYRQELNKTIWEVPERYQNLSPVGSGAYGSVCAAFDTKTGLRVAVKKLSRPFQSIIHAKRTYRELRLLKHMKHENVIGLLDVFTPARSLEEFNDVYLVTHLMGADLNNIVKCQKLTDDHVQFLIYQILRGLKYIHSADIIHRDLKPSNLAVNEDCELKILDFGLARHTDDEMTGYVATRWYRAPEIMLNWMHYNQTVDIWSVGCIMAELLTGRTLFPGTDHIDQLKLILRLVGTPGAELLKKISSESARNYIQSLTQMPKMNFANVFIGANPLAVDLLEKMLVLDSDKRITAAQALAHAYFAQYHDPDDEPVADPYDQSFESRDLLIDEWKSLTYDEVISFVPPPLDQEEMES

Target	log2 fold change (nilotinib)	log2 fold change [1]	log2 fold change (dasatinib)	log2 fold change [2]	log2 fold change [3]	log2 fold change (quisinostat)	log2 fold change (tipifarnib)	log2 fold change [4]	log2 fold change [5]	log2 fold change [6]	log2 fold change [7]	log2 fold change (vorinostat)	log2 fold change (silmitasertib)	log2 fold change [8]	log2 fold change (entospletinib)
MAPK14 isoform 2 (UniProt Q16539)	0.523	0.041	0.879 (active)	0.037	0.033	-0.031	-0.039	-0.035	0.076	-0.018	-0.06	-0.328	0.291	-0.092	-0.015
LYRM4 (UniProt Q9HD34)	0.009	-0.031	-0.061	0.052	-0.028	-0.093	-0.028	0.054	-0.036	-0.005	0.01	0.119	-0.019	0.023	0.007
MAP7D3 (UniProt Q8IWC1)	-0.012	-0.01	0.03	-0.037	0.029	-0.101	0.014	0.003	-0.016	0.005	0.098	0.037	0.059	-0.046	-0.013
KIF3C (UniProt O14782)	-0.038	-0.117	0.026	0.191	0.062	-0.204	-0.187	0.043	-0.194	0.145	1.17 (active)	-0.352	0.249	0.074	0.032
MPP1 (UniProt Q00013)	-0.017	-0.014	-0.011	0.011	0.007	0.017	0	0.024	0.017	0	0.012	-0.297 (active)	0.02	0.024	0.007
MAP11 (UniProt Q8WVR3)	-0.088	0.002	0.002	0.021	-0.058	-0.026	-0.063	0.037	-0.014	-0.007	-0.017	-0.488 (active)	-0.015	0.056	-0.131
LARP4B (UniProt Q92615)	-0.05	0.03	-0.053	-0.02	0.012	-0.026	0	0.026	-0.001	0.008	0.019	-0.306 (active)	0.032	-0.028	-0.011
MAP4K5 (UniProt Q9Y4K4)	-0.035	0	0.528 (active)	-0.007	0.105	-0.245	0.082	0.468 (active)	-0.029	0.11	-0.072	-0.218	-0.008	-0.07	0
METTL2A (UniProt Q96IZ6)	-0.012	0.022	0.044	-0.014	0.03	-0.042	0.01	0.057	-0.029	0.005	0.033	-0.28 (active)	-0.005	0.058	-0.003
MAP2K7 isoform 4 (UniProt O14733)	0.017	-0.101	-0.093	0	0.22	0.001	-0.024	0.033	0.001	0.002	0.009	-1.09 (active)	0.167	-0.051	-0.047
MICB, A0A140T979	-0.044	0.042	0.024	0.033	-0.055	-0.06	-0.025	-0.004	0.491	0.21	0.068	0.196	-0.121	0.021	0.35
MCU (UniProt Q8NE86)	-0.044	0.012	-0.065	0.072	0.006	-0.054	-0.096	0.011	0.025	-0.085	-0.037	0.04	0	-0.072	-0.016
MAN2B2 (UniProt Q9Y2E5)	-0.039	-0.173	0.051	-0.004	0.011	-0.033	-0.041	0.04	0.038	0.033	–	0.117	-0.014	-0.005	0.019
MPZL1 (UniProt O95297)	-0.03	0.032	0.033	-0.014	0.018	0.071	0.035	-0.02	0.026	0.028	-0.059	0.022	-0.004	0.021	0.017
MAP2K1 (UniProt Q02750)	-0.02	0.107	0.296 (active)	0.057	-0.057	-0.064	-0.037	0.4 (active)	0.033	-0.02	-0.005	-0.116	0.108	0.006	0.03
MMS22L (UniProt Q6ZRQ5)	0.033	0	0.026	-0.015	-0.007	-0.086	-0.013	0.041	-0.03	-0.06	0.022	-0.508 (active)	0.016	0.138	0.069
MFF isoform 2 (UniProt Q9GZY8)	-0.025	-0.039	-0.005	0.008	-0.012	0.002	-0.004	0.007	0.016	-0.026	0.003	0.17	-0.048	0.029	-0.055
MME (UniProt P08473)	-0.09	0.082	-0.513 (active)	0.021	0.104	-0.02	-0.031	0.085	0.061	-0.014	–	0.096	-0.033	-0.038	–
MED25 isoform 3 (UniProt Q71SY5)	0.132	0.026	-0.039	0.097	-0.017	-0.008	-0.024	0.029	-0.013	-0.073	–	-0.294 (active)	0.021	0.024	0.127
METTL21A (UniProt Q8WXB1)	0.017	0.055	0.023	0.026	-0.064	-0.069	-0.005	-0.001	-0.007	0.003	–	0.07	-0.016	-0.013	–
MED16 (UniProt Q9Y2X0)	-0.019	0.01	-0.026	0.023	-0.016	-0.01	0.008	-0.013	0.023	-0.047	-0.005	-0.354 (active)	0.052	-0.022	0.016
